Rows were chosen to be rich in hits. Some 14% of all compounds tested hit in one or more screens of this group.
CHX counter = affects cycloheximide protein synthesis inhibition readout, counter-screen. AID 2314. cell reporter, cycloheximide protein synthesis inhibition counterscreen. hit rate 12% among 300,000. max response, %; in the data active means max response mostly above about 13%, no sharp cut-off; inactive means mostly below about 14%; further: read at 38.3 µM for the half of the compounds with a filed dose; 0% is about no effect
LmPK inh = inhibitors of Leishmania mexicana pyruvate kinase. Q27686. purified LmPK, Kinase-Glo ATP luminescence, 1 h. Potency, µM (doses to about 57.5 µM), without a hit: at the highest dose activity change, negative = inhibition, usual class: inhibitors. hit rate 0.37% among 290,000. AID 1721; further: potency means the concentration at half of the fitted maximal effect; on the % scale 0 is the no-effect control and ±100 the full control effect
Target sequence (Q27686 whole entry, looked up): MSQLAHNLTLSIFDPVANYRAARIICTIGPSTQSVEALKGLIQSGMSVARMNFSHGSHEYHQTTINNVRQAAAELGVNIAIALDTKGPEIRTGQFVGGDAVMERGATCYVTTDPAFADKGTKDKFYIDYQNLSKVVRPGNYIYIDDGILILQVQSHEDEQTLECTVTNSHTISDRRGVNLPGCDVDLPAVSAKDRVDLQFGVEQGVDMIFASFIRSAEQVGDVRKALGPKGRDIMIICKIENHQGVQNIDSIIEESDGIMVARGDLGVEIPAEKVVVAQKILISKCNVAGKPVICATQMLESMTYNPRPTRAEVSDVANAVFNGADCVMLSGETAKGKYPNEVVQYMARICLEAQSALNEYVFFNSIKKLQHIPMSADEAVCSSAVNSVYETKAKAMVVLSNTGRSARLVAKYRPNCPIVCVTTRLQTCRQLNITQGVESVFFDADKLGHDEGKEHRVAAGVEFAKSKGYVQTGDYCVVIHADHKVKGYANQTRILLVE
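Pyruvate kinase activity monitored as ATP production (luciferase luminescence). Conditions: 0.1 nM enzyme, 0.5 mM PEP, 0.1 mM ADP, 1 h, RT; normalized against uninhibited and no-enzyme wells.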
NS1 function inh = blocks influenza NS1 protein function; Potency, µM (doses to about 46.1 µM), inactives show top-dose activity, positive = more growth; hit rate 0.4% among 270,000; AID 2326; calls by dose curve; further: potency means the concentration at half of the fitted maximal effect; actives are rising curves; nearly all actives have a fitted effect of over 50% in size
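Read-out: OD600 growth recovery of NS1-expressing budding yeast. Cells grown overnight at 30C in -URA glucose medium, washed, resuspended and diluted 1:100 in 2% galactose assay medium, pH 6.0. Same strain lacking NS1 served as positive control.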
FBPA Giardia inh = blocks Giardia fructose-bisphosphate aldolase activity | Potency, µM (highest dose often 59.6 µM), for inactives: at the top dose activity, negative = inhibition, most hits filed as inhibitors | hit rate 0.71% among 290,000 | purified Giardia FBPA | A8B2U2; further: potency means the concentration at half of the fitted maximal effect; on the % scale 0 is the no-effect control and ±100 the full control effect; nearly all actives have a fitted effect of over 55% in size
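Giardia FBPA (40 nM reagent) was preincubated 10 min at RT with compound (up to 57.5 uM final), then substrate plus GAPDH/TPI/NAD/arsenate coupling system with diaphorase/resazurin was added; resorufin fluorescence (525/598 nm) was read after 20 min.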
Shiga inhibitor = Shiga toxin inhibition; AID 2315; Vero cells, Shiga toxin protein synthesis inhibition reporter; hit rate 9.2% among 290,000; inhibition, % at 38.7 µM; in the data active means inhibition mostly above about 28%, no sharp cut-off; inactive means mostly below about 43%; further: 0% is about no effect
The depositor's hits bear a star; ? = inconclusive; / = no result shown; ! = a repeat was not active; [ ] = remark or other dose. Unless noted, the call rests on the fitted dose curve; in most records, active means well fitted curve in the direction sought with a large enough effect; inconclusive means small, poorly fitted or top-dose-only effect, or another doubt; inactive means no such curve, though single readings can be large; an effect the other way counts as inactive or inconclusive.

SMILES | CHX counter | LmPK inh | NS1 function inh | FBPA Giardia inh | Shiga inhibitor
O=C(NC(=S)Nc1ccc2nc[nH]c2c1)c1ccccc1 | 22.1* | -6.5% | 1.3% | ? | 50.5*
COC(=O)c1cc(-c2ccc(OC)c(OC)c2)n[nH]1 | 0.8 | -1.0% | -9.6% | 2.4% | -3.0
COc1ccc(C(=O)C2CCCN(Cc3cnc(C)s3)C2)cc1OC (centres undefined) | -1.0 | -4.8% | -2.5% | 0.9% | -13.1
NC(=O)c1c(NC(=O)c2ccccc2)sc2c1CCC2 | 64.1* | 0.4% | -12.8% | -8.8% | 78.3*
COc1ccc(C(=O)OC2CC3CC[C@H](C2)N3C(C)=O)cc1OC (some centres undefined) | / | / | / | 1.7% | /
Cc1ccc(CN2CCC(=O)N2)cc1 | -3.1 | -0.5% | 6.9% | -23.6% | 14.7
O=C(Nc1nc2ccccc2[nH]1)c1cccs1 | 37.4* | ? | / | -7.4% | 75.0*
CC1CCN(c2ccc(-c3cccc(NC(=O)C(F)(F)F)c3)nn2)CC1 | -16.1 | -1.6% | -11.1% | -3.9% | -26.9
Cc1cccc(C)c1NC(=O)CN(C)C(=O)c1cccc(S(=O)(=O)N2CCN(c3ccccc3)CC2)c1 | -1.1 | -3.1% | -18.5% | 4.4% | 1.3
Cc1cnc(NC(=O)c2ccc(OCC3CCCO3)cc2)s1 (centres undefined) | 8.2 | -18.9% | -3.6% | -1.6% | 61.8
O=C(N/N=C/c1cccc([N+](=O)[O-])c1)c1cccc2cc[nH]c12 | 28.8* | 0.1% | / | 2.7% | 57.6*
COc1cnc(-c2ccccc2)nc1Oc1ccc(Cl)cc1C | -1.6 | -0.5% | / | 0.8% | -6.7
CCOc1ccccc1-c1nc(-c2ccc(C)nc2OC)no1 | 43.7* | 1.1% | -45.6% | -5.8% | 92.0*
Cc1cc(N2CCCCC2)nc(SCC(=O)c2ccccc2)n1 | 33.7* | 5.0% | -16.4% | 1.2% | 73.1*
CN=c1scc(C)n1/N=C/c1cc(Br)c(O)c(OC)c1 | 21.1* | -1.0% | 3.0% | -9.3% | 56.1*
c1coc(C2=NCCc3ccccc32)c1 | 3.8 | 1.4% | -2.1% | ? | 7.1
COc1ccc(OC)c(NC(=O)c2cc3ccccc3cc2OC)c1 | 2.4 | -10.7% | -4.1% | -5.2% | 43.3
COc1ccc(OC)c(-c2cc(-c3cccnc3)nc(N)c2C#N)c1 | -1.4 | -0.1% | 0.2% | -9.0% | 20.7
COC(=O)Cn1cnc2c(cnn2-c2ccc(C)cc2)c1=O | 48.4* | 1.4% | 2.8% | 2.2% | 68.8*
CC1=NN(c2ccc(S(=O)(=O)O)cc2C)C(=[OH+])[C@H]1N=Nc1cc(S(=O)(=O)O)ccc1C(=O)O.O.[Cr] | / | / | -0.3% | / | /
CCCOc1ccc(-c2cn3ccccc3n2)cc1 | 3.0 | ? | / | -17.4% | 17.8
C=CCOC(=O)N[C@H](/C(C(=O)OC)=C(\C)NCc1ccccc1)c1cccc(OC)c1 | / | / | / | -2.2% | /
c1ccn2cc(CSc3nnc4ccccn34)nc2c1 | 56.9* | 3.1% | 2.0% | -0.6% | 119.7*
CCS(=O)(=O)N1CCN=C1SCc1ccc(F)cc1 | -1.4 | 1.1% | -2.0% | / | 8.2
CCOC(=O)c1sc(NC(=O)CCc2ccccc2)nc1C | -0.5 | -4.1% | 5.0% | 1.0% | -4.2
SMILES | CHX counter | LmPK inh | NS1 function inh | FBPA Giardia inh | Shiga inhibitor
COC(=O)c1ccccc1NC(=O)NCCc1ccccc1OC | 28.0* | -10.5% | -3.4% | -2.7% | 82.9*
CCCC(=O)Nc1ccc(NC(=O)c2cc3ccccc3o2)c(OC)c1 | 38.2* | 9.2% | 20.3% | -9.5% | /
CC(/C=N/NC(=O)NC1CCCCC1)=C\c1ccccc1 | 28.0* | -3.0% | / | 0.6% | 45.8*
Cc1ccccc1CNC(=O)C(=O)Nc1nccs1 | -0.5 | -1.7% | / | -8.0% | 5.0
COc1cc2cc(/C=C/C(=O)c3ccco3)c(Cl)nc2cc1OC | 15.6 | -0.2% | -3.7% | -9.7% | 68.0*
Cc1ccccc1NC(=O)Nc1ccccn1 | 28.0* | 0.1% | -8.3% | -12.9% | /
Cc1cnc(CNc2ccnc(-c3ccc(C(=O)N(C)C)cc3)n2)cn1 | / | / | / | -1.1% | /
COc1ccc2c(c1)Cc1sc(NC(=O)c3ccccc3)nc1-2 | 48.3* | -0.8% | -1.6% | -27.4% | 145.5*
CCCCc1c(C)nc2cc(-c3ccco3)[nH]n2c1=O | 34.4* | -4.2% | 0.5% | -2.1% | 78.7*
CCOc1ccc(S(=O)(=O)N2CCCC(C(=O)NCc3cccnc3)C2)cc1Cl (centres undefined) | -4.1 | -0.1% | 9.1% | 2.9% | 4.9

Assay outcomes from PubChem BioAssay.
